Experimental data: the supplement of paper PMC10849652
Of roughly 7,900 targets only a part is listed; those with a hit were picked by preference. About 0.6% of all pairs of compound and target were hits.

What was measured:
Experiment in all cases: log2 fold change, soluble protein after heating vs DMSO (PISA); higher = thermal stabilisation; K562 cells, 10 uM, 30 min; active = over 0.2 and 3.5 SD of the protein, either way, in both replicates (recomputed)
saracatinib = compound: CN1CCN(CCOc2cc(OC3CCOCC3)c3c(Nc4c(Cl)ccc5c4OCO5)ncnc3c2)CC1 [saracatinib]
Method in brief: (§1)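 Quantification of soluble protein used TMTpro 16plex LC-MS/MS, with channel sums equalised. Samples were the supernatant after 21,000xg for 90 min of pooled aliquots from K562 cells (2×10^6 cells/mL) treated with 10 μM compound for 30 min, heated for 3 min over 48°C-58°C, and extracted in PBS with 0.5% NP-40 at 4°C. Values, from duplicates, describe thermal stability against control samples on a log2 fold-change scale.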

sotrastaurin = compound: CN1CCN(c2nc(C3=C(c4c[nH]c5ccccc45)C(=O)NC3=O)c3ccccc3n2)CC1 [sotrastaurin]
Method in brief: as §1

alvocidib = compound: CN1CC[C@H](c2c(O)cc(O)c3c(=O)cc(-c4ccccc4Cl)oc23)[C@H](O)C1 [alvocidib]
Method in brief: as §1

Tubastatin A = compound: CN1CCc2c(c3ccccc3n2Cc2ccc(C(=O)NO)cc2)C1 [Tubastatin A]
Method in brief: as §1

[1] = compound: CNC(=O)C1=CC=CC=C1NC2=NC(=NC=C2Cl)NC3=C(C=C(C=C3)N4CCOCC4)OC
Method in brief: as §1

defactinib = compound: CNC(=O)c1ccc(Nc2ncc(C(F)(F)F)c(NCc3nccnc3N(C)S(C)(=O)=O)n2)cc1 [defactinib]
Method in brief: as §1

rucaparib = compound: CNCc1ccc(-c2[nH]c3cc(F)cc4c3c2CCNC4=O)cc1 [rucaparib]
Method in brief: as §1

[2] = compound: CNc1nc(-c2ccc3c(N)n[nH]c3c2)cc(N2C[C@@H](C(=O)NC3CCCCC3)CC[C@H]2C)n1
Method in brief: as §1

encorafenib = compound: COC(=O)N[C@@H](C)CNc1nccc(-c2cn(C(C)C)nc2-c2cc(Cl)cc(NS(C)(=O)=O)c2F)n1 [encorafenib]
Method in brief: as §1

[3] = compound: COC(=O)[C@H](CCSC)NC(=O)C1=C(C=C(C=C1)NC[C@H](CS)N)C2=CC=CC=C2
Method in brief: as §1

[4] = compound: COC1=CC=C(C=C1)CN2C=CC3=C2C=C(C=C3)C(=O)NO
Method in brief: as §1

filanesib = compound: CON(C)C(=O)N1N=C(c2cc(F)ccc2F)S[C@@]1(CCCN)c1ccccc1 [filanesib]
Method in brief: as §1

zotarolimus = compound: CO[C@H]1C[C@@H]2CC[C@@H](C)[C@@](O)(O2)C(=O)C(=O)N2CCCC[C@H]2C(=O)O[C@H]([C@H](C)C[C@@H]2CC[C@H](n3cnnn3)[C@H](OC)C2)CC(=O)[C@H](C)/C=C(\C)[C@@H](O)[C@@H](OC)C(=O)[C@H](C)C[C@H](C)/C=C/C=C/C=C/1C [zotarolimus]
Method in brief: as §1

idasanutlin = compound: COc1cc(C(=O)O)ccc1NC(=O)[C@@H]1N[C@@H](CC(C)(C)C)[C@](C#N)(c2ccc(Cl)cc2F)[C@H]1c1cccc(Cl)c1F [idasanutlin]
Method in brief: as §1

alisertib = compound: COc1cc(Nc2ncc3c(n2)-c2ccc(Cl)cc2C(c2c(F)cccc2OC)=NC3)ccc1C(=O)O [alisertib]
Method in brief: as §1

[5] = compound: COc1cc2nc(-c3cc(F)ccc3O)nc(N[C@@H]3CNC[C@H]3C(C)(C)O)c2cc1OC
Method in brief: as §1

gefitinib = compound: COc1cc2ncnc(Nc3ccc(F)c(Cl)c3)c2cc1OCCCN1CCOCC1 [gefitinib]
Method in brief: as §1

[6] = compound: COc1cccc2cc(-c3nc([C@H]4CC[C@H](C(=O)O)CC4)n4ncnc(N)c34)[nH]c12
Method in brief: as §1

lapatinib = compound: CS(=O)(=O)CCNCc1ccc(-c2ccc3ncnc(Nc4ccc(OCc5cccc(F)c5)c(Cl)c4)c3c2)o1 [lapatinib]
Method in brief: as §1

pictilisib = compound: CS(=O)(=O)N1CCN(Cc2cc3nc(-c4cccc5[nH]ncc45)nc(N4CCOCC4)c3s2)CC1 [pictilisib]
Method in brief: as §1

Measured: log2 fold change

NDUFS7 (UniProt O75251)
Sequence of UniProt O75251 (O75251 whole entry, looked up): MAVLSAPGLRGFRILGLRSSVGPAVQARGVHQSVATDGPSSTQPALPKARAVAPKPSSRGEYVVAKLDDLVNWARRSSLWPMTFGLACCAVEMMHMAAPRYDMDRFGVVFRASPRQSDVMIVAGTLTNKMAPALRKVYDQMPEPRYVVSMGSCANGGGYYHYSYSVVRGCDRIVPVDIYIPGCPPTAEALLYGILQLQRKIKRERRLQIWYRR
inactive: saracatinib -0.047 | sotrastaurin 0.014 | alvocidib -0.011 | Tubastatin A -0.001 | [1] -0.038 | defactinib -0.016 | rucaparib -0.004 | [2] -0.048 | encorafenib 0.024 | [3] 0.002 | [4] -0.009 | filanesib -0.108 | zotarolimus -0.036 | idasanutlin -0.112 | alisertib 0.039 | [5] -0.106 | gefitinib -0.029 | [6] 0.057 | lapatinib 0.015 | pictilisib 0.047

NECTIN2 (UniProt Q92692)
Sequence of UniProt Q92692 (Q92692 whole entry, looked up): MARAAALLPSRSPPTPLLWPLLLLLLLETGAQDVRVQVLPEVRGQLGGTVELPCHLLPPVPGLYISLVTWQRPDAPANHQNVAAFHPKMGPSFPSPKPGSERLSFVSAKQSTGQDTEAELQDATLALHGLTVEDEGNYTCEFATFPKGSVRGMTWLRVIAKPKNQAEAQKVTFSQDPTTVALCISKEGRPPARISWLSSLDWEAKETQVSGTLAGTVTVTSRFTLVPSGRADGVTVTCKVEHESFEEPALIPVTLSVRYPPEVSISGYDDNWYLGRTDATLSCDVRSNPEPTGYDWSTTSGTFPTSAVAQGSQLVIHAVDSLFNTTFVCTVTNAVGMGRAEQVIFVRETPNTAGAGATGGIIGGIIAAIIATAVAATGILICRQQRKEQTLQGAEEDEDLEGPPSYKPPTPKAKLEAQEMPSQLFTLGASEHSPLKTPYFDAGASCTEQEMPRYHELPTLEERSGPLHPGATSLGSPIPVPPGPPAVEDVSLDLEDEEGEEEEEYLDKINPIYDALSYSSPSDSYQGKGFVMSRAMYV
inactive: saracatinib 0.021 | sotrastaurin 0.047 | alvocidib -0.044 | Tubastatin A -0.013 | [1] -0.056 | defactinib -0.013 | rucaparib -0.051 | [2] 0.049 | encorafenib -0.024 | [3] 0.063 | [4] -0.028 | filanesib 0.027 | zotarolimus -0.042 | idasanutlin -0.003 | alisertib -0.084 | [5] 0.011 | gefitinib 0.06 | [6] 0.014 | lapatinib -0.01 | pictilisib 0.021

MYH11 isoform 2 (UniProt P35749)
Sequence of UniProt P35749 (P35749 whole entry, looked up): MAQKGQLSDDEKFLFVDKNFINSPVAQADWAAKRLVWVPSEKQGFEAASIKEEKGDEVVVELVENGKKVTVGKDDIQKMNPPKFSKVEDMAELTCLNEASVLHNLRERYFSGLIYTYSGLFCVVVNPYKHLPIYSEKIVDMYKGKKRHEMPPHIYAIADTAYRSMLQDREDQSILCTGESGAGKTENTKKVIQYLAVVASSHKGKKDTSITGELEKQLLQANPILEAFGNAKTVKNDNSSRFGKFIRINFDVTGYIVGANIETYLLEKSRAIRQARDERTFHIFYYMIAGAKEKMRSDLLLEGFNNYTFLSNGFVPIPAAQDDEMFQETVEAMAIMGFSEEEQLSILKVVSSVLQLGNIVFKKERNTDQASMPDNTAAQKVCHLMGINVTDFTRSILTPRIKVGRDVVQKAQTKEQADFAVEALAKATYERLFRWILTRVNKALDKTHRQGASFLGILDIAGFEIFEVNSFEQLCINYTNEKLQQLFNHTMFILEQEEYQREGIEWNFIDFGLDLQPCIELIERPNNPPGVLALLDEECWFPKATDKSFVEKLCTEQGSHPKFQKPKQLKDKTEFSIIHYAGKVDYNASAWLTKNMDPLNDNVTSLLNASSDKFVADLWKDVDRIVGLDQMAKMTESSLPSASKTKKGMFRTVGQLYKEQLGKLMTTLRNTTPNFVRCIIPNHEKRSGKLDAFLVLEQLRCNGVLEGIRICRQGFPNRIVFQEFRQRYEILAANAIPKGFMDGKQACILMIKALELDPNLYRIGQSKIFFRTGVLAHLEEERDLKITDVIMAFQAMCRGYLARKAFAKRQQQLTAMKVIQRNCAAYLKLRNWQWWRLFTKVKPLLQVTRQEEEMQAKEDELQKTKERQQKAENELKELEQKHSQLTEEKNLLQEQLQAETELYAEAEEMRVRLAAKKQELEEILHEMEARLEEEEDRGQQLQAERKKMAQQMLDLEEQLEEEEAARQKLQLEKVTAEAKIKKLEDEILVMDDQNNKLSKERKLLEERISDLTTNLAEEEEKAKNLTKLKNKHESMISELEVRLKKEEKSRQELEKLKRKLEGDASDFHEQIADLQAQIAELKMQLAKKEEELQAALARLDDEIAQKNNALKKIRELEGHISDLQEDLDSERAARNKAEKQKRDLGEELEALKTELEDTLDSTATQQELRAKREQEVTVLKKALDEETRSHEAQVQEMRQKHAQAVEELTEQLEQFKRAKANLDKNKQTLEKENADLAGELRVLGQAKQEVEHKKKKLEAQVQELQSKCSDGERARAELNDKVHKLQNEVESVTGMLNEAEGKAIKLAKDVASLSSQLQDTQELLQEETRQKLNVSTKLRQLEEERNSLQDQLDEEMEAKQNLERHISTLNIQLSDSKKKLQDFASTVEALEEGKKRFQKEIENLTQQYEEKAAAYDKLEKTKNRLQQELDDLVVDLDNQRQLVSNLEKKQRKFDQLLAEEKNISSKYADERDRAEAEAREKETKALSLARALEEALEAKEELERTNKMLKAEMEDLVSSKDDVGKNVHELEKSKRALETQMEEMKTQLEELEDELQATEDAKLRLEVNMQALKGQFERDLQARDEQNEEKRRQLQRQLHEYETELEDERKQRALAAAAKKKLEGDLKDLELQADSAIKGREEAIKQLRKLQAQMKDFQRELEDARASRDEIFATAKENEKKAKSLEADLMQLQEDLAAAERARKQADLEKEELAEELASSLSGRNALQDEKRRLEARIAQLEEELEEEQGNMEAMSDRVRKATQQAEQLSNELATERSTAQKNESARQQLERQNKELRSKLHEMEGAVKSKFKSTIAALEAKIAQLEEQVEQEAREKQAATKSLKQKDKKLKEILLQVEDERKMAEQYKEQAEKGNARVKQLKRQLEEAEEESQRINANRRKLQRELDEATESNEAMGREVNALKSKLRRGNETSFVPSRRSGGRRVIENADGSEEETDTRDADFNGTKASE
inactive: saracatinib 0.069 | sotrastaurin -0.024 | alvocidib -0.024 | Tubastatin A -0.025 | [1] 0.03 | defactinib -0.039 | rucaparib -0.034 | [2] 0.009 | encorafenib 0.001 | [3] -0.022 | [4] 0.027 | filanesib -0.002 | zotarolimus 0.022 | idasanutlin -0.045 | alisertib 0.033 | [5] 0.067 | gefitinib 0.025 | [6] -0.033 | lapatinib 0.018 | pictilisib -0.035

MRPS27 isoform 2 (UniProt Q92552)
inactive: saracatinib -0.107 | sotrastaurin -0.089 | alvocidib -0.078 | Tubastatin A 0.06 | [1] 0.071 | defactinib -0.012 | rucaparib 0.069 | [2] 0.108 | encorafenib 0.109 | [3] -0.045 | [4] 0.062 | filanesib 0.029 | zotarolimus 0.068 | idasanutlin -0.124 | alisertib -0.05 | [5] -0.024 | gefitinib 0.016 | [6] -0.014 | lapatinib 0.036 | pictilisib -0.038

NISCH (UniProt Q9Y2I1)
inactive: saracatinib -0.037 | sotrastaurin -0.066 | alvocidib -0.054 | Tubastatin A -0.022 | [1] -0.141 | defactinib -0.128 | rucaparib -0.041 | [2] -0.072 | encorafenib 0.093 | [3] -0.12 | [4] -0.008 | filanesib -0.029 | zotarolimus -0.022 | idasanutlin -0.015 | alisertib 0.023 | [5] -0.119 | gefitinib -0.014 | [6] 0.106 | lapatinib 0.041 | pictilisib -0.061

MND1 (UniProt Q9BWT6)
Sequence of UniProt Q9BWT6 (Q9BWT6 whole entry, looked up): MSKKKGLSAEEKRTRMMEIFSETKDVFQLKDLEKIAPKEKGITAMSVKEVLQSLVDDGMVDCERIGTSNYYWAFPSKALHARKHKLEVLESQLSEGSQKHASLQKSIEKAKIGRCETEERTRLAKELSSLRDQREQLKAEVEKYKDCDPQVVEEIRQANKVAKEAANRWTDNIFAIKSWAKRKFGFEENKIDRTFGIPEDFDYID
inactive: saracatinib 0.006 | sotrastaurin 0.036 | alvocidib 0.011 | Tubastatin A -0.006 | [1] -0.029 | defactinib -0.021 | rucaparib 0.05 | [2] -0.059 | encorafenib -0.15 | [3] 0.023 | [4] -0.037 | filanesib -0.057 | zotarolimus -0.077 | idasanutlin 0.099 | alisertib 0.062 | [5] -0.235 | gefitinib -0.193 | [6] 0.03 | lapatinib -0.025 | pictilisib 0.032

MKNK1 (UniProt Q9BUB5)
Sequence of UniProt Q9BUB5 (Q9BUB5 whole entry, looked up): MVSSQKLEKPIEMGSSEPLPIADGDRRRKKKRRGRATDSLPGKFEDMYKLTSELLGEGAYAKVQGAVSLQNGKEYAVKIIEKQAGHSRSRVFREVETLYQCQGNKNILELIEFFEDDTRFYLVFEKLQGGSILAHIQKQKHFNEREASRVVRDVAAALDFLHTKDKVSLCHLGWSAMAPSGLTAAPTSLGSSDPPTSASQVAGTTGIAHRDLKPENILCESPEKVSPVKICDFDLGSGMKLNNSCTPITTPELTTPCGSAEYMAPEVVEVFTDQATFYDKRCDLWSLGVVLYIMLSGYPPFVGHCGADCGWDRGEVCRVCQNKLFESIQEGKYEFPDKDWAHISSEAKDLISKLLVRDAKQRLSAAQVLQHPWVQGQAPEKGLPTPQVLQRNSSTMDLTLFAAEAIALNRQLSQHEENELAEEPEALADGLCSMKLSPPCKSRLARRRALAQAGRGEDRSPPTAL
active: gefitinib 0.525
inactive: saracatinib 0.049 | sotrastaurin -0.088 | alvocidib -0.06 | Tubastatin A 0.037 | [1] 0.038 | defactinib -0.102 | rucaparib 0.099 | [2] 0.051 | encorafenib 0.018 | [3] -0.053 | [4] 0.021 | filanesib -0.108 | zotarolimus -0.022 | idasanutlin -0.075 | alisertib 0.008 | [5] -0.021 | [6] -0.073 | lapatinib 0.015 | pictilisib -0.058

MRPL47 (UniProt Q9HD33)
active: pictilisib 0.745
inactive: saracatinib -0.168 | sotrastaurin -0.024 | alvocidib 0.113 | Tubastatin A 0.081 | [1] -0.028 | defactinib 0.151 | rucaparib -0.122 | [2] 0.17 | encorafenib 0.063 | [3] -0.022 | [4] -0.068 | filanesib 0.183 | zotarolimus 0.072 | idasanutlin -0.042 | alisertib -0.087 | [5] -0.033 | gefitinib -0.134 | [6] -0.186 | lapatinib 0.072

NSUN2 (UniProt Q08J23)
Sequence of UniProt Q08J23 (Q08J23 whole entry, looked up): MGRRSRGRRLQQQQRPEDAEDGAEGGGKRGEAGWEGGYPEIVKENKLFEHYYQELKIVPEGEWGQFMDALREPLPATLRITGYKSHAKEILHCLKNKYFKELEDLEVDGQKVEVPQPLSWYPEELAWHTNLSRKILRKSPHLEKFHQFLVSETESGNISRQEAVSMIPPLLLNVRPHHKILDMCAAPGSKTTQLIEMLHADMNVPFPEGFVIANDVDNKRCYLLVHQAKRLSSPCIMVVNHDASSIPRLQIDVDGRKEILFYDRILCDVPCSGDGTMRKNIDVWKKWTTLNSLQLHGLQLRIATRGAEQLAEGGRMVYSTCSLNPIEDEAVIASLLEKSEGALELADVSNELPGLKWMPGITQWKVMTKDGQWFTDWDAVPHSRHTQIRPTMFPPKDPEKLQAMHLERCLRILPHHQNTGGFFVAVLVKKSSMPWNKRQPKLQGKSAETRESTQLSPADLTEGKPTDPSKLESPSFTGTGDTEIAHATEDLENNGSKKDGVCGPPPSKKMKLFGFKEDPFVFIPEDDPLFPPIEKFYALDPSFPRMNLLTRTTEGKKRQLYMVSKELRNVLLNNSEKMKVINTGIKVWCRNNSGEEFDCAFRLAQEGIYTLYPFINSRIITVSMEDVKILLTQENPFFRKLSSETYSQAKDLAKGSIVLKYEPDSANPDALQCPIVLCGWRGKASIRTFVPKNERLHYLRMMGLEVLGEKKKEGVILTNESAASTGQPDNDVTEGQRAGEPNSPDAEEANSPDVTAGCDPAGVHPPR
inactive: saracatinib 0.008 | sotrastaurin -0.243 | Tubastatin A -0.008 | [1] -0.081 | rucaparib -0.021 | [2] -0.083 | encorafenib 0.004 | [3] 0.009 | [4] -0.153 | filanesib -0.002 | zotarolimus -0.046 | idasanutlin 0.021 | alisertib -0.022 | [5] -0.235 | gefitinib 0.015 | [6] -0.003 | lapatinib 0.035 | pictilisib -0.088
active: alvocidib -0.328 | defactinib -0.281

NELFA (UniProt Q9H3P2)
Sequence of UniProt Q9H3P2 (Q9H3P2 whole entry, looked up): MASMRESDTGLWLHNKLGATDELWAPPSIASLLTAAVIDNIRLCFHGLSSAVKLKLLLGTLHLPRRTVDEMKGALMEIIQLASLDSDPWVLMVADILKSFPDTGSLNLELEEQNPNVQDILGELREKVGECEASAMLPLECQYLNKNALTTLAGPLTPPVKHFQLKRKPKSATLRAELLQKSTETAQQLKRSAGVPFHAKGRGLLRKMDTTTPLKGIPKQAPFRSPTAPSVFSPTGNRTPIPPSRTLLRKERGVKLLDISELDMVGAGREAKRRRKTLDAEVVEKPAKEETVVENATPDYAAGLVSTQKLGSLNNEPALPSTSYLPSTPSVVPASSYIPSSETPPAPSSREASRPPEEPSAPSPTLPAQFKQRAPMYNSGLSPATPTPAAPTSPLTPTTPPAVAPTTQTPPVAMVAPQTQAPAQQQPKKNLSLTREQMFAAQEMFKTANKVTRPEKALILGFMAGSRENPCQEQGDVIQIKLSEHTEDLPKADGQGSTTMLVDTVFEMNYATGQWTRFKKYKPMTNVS
inactive: saracatinib 0.004 | sotrastaurin -0.023 | alvocidib -0.193 | Tubastatin A 0.216 | [1] 0.078 | defactinib -0.094 | rucaparib 0.261 | [2] -0.014 | encorafenib -0.039 | [3] -0.213 | [4] 0.031 | filanesib 0.035 | zotarolimus -0.084 | idasanutlin -0.117 | alisertib 0.092 | [5] 0.105 | gefitinib 0.36 | [6] 0.017 | lapatinib -0.079 | pictilisib 0.076

MRPS9 (UniProt P82933)
inactive: saracatinib -0.064 | sotrastaurin -0.072 | alvocidib 0.043 | Tubastatin A 0.04 | [1] 0.013 | defactinib 0.056 | rucaparib 0.087 | [2] 0.136 | encorafenib 0.05 | [3] -0.081 | [4] 0.009 | filanesib 0.007 | zotarolimus 0.065 | idasanutlin -0.16 | alisertib 0.076 | [5] -0.021 | gefitinib 0.084 | [6] 0.016 | lapatinib 0.096 | pictilisib -0.049

NSMCE2 (UniProt Q96MF7)
Sequence of UniProt Q96MF7 (Q96MF7 whole entry, looked up): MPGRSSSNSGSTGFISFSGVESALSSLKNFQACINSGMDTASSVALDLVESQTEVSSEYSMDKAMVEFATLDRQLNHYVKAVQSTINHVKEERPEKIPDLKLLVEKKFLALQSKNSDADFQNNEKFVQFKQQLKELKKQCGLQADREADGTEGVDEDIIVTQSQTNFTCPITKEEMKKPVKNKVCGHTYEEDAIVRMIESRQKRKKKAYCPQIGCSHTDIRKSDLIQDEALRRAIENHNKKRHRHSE
active: pictilisib -0.233
inactive: saracatinib -0.019 | sotrastaurin -0.095 | alvocidib -0.004 | Tubastatin A 0 | [1] 0.031 | defactinib -0.06 | rucaparib 0.076 | [2] -0.076 | encorafenib -0.001 | [3] 0.025 | [4] -0.029 | filanesib 0.045 | zotarolimus 0.018 | idasanutlin 0.027 | alisertib -0.076 | [5] 0.018 | gefitinib -0.009 | [6] -0.018 | lapatinib 0.023
